Data reported in PubChem BioAssay (NCATS).
“And” between values parts separate entries of the source, which are not always exact repeats. Equal entries are not always repeated. Inconclusive results are not listed. A call without a number means that no potency is given here. The source made the active and inactive calls. Unless noted, the call rests on the fitted dose curve; in most records, active means well fitted curve in the direction sought with a large enough effect; inconclusive means small, poorly fitted or top-dose-only effect, or another doubt; inactive means no such curve, though single readings can be large; an effect the other way counts as inactive or inconclusive.

Assays:
[1] = Cell Viability - Jurkat (AID 426;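 active means dose-dependent loss of cell ATP signal giving a full or clear fitted curve, ranked by lower potency value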; further: potency means the concentration at half of the fitted maximal effect); details: qHTS
Summary of the method: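 Jurkat (Clone E6-1) cells, 5000/well in complete medium, exposed to compounds for 40 hr at 37C; intracellular ATP measured by CellTiter-Glo luminescence after 20 min at room temperature. AC50 from Hill fits.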

[2] = Cell Viability - NIH 3T3 (AID 541); details: NIH 3T3 cell viability, qHTS; activity change, negative = cytotoxicity: at 92.2 µM (top of the series); further: nearly all actives have a fitted effect of over 25% in size
Summary of the method: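 Mouse NIH 3T3 fibroblasts, 1000 cells/well, rested 5 hr at 37 °C, then exposed to compound for 40 hr at 37 °C in complete medium. Viability read as intracellular ATP by CellTiter-Glo luminescence; AC50 from Hill-equation fits of concentration-response data.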

[3] = MultiTox-Fluor Cytotoxicity Assay - LYMP1-002 - Dead Cells (AID 960); details: LYMP1-002 lymphoblastoid cells, dead-cell protease fluorescence; series mostly up to 46.1 µM; further: nearly all actives have a fitted effect of over 60% in size
Summary of the method: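 Human lymphoblastoid LYMP1-002 cells, 2500/well, treated 16 h at 37 C; dead-cell protease cleavage of bis-AAF-R110 read by fluorescence (485/520); normalized to DMSO and 15 uM tetraoctylammonium bromide; AC50 from Hill fit.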

[4] = Cell Viability - LYMP2-009 (AID 968); details: LYMP2-009 lymphoblastoid cell viability; series mostly up to 92.2 µM;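 further: cells exposed to compound for 24 h at 37 °C; nearly all actives have a fitted effect of over 55% in size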
[5] = Cell Viability - LYMP2-019 (AID 973); details: LYMP2-019 lymphoblastoid cell line viability; series mostly up to 92.2 µM;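 further: cells exposed to compound for 24 h at 37 °C; nearly all actives have a fitted effect of over 55% in size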
Summary of the method: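 Human lymphoblastoid LYMP2-019 cells (2500/well) preincubated 5 h at 37 C, then treated 24 h at 37 C in complete medium. Viability by CellTiter-Glo ATP luminescence after 30 min at room temperature; AC50 from Hill fits.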

[6] = molecular target: Glucocorticoid receptor (Homo sapiens) (UniProt P04150); assay: qHTS assay for small molecule agonists of glucocorticoid receptor signaling (AID 588532; active means well fitted curve in the direction sought with a large enough effect in the signal ratio, with a control signal flat; the % refers to the signal ratio); details: HeLa MMTV-bla, beta-lactamase ratio, agonist, 18 h; stronger effect = higher value; percent of dexamethasone control, DMSO zero
Chain of Glucocorticoid receptor (Homo sapiens) (P04150 whole entry, looked up): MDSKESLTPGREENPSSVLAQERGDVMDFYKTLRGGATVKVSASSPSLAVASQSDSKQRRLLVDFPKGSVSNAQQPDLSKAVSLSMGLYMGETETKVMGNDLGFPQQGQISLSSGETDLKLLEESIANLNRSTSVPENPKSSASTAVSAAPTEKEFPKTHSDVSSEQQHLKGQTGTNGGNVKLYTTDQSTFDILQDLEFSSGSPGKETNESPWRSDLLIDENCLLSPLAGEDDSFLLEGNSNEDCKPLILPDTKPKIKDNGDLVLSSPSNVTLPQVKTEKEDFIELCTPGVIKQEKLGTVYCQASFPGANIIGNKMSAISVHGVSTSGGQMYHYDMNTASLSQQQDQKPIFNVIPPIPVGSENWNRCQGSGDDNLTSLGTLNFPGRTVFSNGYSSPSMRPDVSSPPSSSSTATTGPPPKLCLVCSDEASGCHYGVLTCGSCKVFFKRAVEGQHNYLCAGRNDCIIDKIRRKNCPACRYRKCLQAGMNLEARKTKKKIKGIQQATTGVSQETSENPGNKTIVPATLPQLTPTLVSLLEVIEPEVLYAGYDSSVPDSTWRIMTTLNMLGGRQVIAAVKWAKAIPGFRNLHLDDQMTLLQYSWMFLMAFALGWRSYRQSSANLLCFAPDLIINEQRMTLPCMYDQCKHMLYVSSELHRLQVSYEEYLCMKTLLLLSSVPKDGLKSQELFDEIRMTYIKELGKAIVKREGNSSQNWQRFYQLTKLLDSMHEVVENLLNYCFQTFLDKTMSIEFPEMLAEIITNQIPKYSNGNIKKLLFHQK
Summary of the method: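 MMTV-bla HeLa, beta-lactamase reporter; medium with 1% charcoal/dextran-stripped FBS; cpds up to 92 uM, 18 h, 37 C; CCF4 readout 460/530 nm; Hill fit → EC50, efficacy vs 0.1 uM dexamethasone = 100%.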

[7] = molecular target: Vitamin D3 receptor (Homo sapiens) (UniProt P11473); assay: qHTS assay for small molecule antagonists of vitamin D receptor signaling (AID 588541; calls by dose curve;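 further: receptor activated by calcitriol during compound treatment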); details: HEK293T VDR-UAS-bla, beta-lactamase ratio, antagonist mode; series mostly up to 76.7 µM
Chain of Vitamin D3 receptor (Homo sapiens) (P11473 whole entry, looked up): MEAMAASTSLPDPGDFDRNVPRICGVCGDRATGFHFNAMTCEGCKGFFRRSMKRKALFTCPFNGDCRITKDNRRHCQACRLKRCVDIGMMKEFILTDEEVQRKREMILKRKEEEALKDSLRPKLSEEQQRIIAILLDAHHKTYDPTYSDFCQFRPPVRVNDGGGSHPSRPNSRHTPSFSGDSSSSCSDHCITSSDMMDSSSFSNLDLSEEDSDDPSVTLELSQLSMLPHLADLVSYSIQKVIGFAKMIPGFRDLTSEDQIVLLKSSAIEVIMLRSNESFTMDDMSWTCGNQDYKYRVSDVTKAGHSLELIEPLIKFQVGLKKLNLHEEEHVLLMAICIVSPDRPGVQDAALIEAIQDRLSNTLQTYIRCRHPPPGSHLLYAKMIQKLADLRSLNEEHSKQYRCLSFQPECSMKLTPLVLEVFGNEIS
Summary of the method: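 VDR-UAS-bla HEK293T cells (2000/well, 2% charcoal-stripped FBS) were treated with titrated compounds plus 1-alpha,25-dihydroxyvitamin D3 (50 nM or 3 nM final) for 16 h at 37 C. CCF4 beta-lactamase fluorescence was read; Hill fits gave IC50.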

[8] = molecular target: Vitamin D3 receptor (Homo sapiens) (UniProt P11473); assay: qHTS assay for small molecule agonists of vitamin D receptor signaling (AID 588543; calls by dose curve); details: HEK293T VDR-UAS-bla, beta-lactamase ratio, 16 h; series mostly up to 76.8 µM
Summary of the method: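 β-lactamase reporter, VDR-UAS-bla HEK293T, agonist mode. Cells plated 5 h at 37 °C, compound titration 16 h at 37 °C, CCF4 dye 2 h RT, ratio 460/530 nm. Hill fit → EC50, efficacy vs 50 nM 1α,25-(OH)2D3.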

[9] = molecular target: Thyroid hormone receptor beta (Homo sapiens) (UniProt P10828); assay: qHTS assay for small molecule agonists of thyroid hormone receptor beta signaling (AID 588545; calls by dose curve); details: TR-UAS-bla GripTite HEK 293, beta-lactamase ratio, agonist mode, 18 h; series mostly up to 76.7 µM
Chain of Thyroid hormone receptor beta (Homo sapiens) (P10828 whole entry, looked up): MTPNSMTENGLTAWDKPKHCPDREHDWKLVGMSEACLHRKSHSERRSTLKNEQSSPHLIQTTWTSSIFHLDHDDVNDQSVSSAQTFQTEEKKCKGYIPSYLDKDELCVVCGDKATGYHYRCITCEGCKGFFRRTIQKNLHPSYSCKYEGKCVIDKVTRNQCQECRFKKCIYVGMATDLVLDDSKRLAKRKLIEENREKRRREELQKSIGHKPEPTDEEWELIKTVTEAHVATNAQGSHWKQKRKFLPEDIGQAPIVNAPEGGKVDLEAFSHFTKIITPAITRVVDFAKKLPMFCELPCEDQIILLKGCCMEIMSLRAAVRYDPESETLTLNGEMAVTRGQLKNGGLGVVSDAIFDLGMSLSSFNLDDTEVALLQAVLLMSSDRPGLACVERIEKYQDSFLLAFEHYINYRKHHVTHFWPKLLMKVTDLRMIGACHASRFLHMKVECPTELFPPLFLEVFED
Summary of the method: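 Cells (2500/well) were seeded, incubated 4 hrs at 37 C, dosed with a compound series, incubated 18 hrs, loaded with CCF4 dye for 2 hrs at RT, then read for fluorescence. Data were scaled between DMSO (0%) and 10 nM T3 (100%).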

[10] = qHTS assay for small molecule activators of the nuclear factor-kappa B (NF-kB) signaling pathway (AID 651749; active means well fitted activation curve with a large enough effect in the signal ratio; the % refers to the signal ratio); details: NF-kB-bla ME-180 cells, beta-lactamase FRET ratio, 16 h; stronger effect = higher value
Summary of the method: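 Screening used 2,000 ME-180 reporter cells per well exposed to pinned compound (23 nL) or DMSO; after 16 hr at 37C, beta-lactamase expression under NF-kB control was assessed through FRET.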

[11] = qHTS assay for small molecule agonists of the antioxidant response element (ARE) signaling pathway measured by Nrf2-dependant transcriptional activity (AID 720636; active means well fitted curve in the direction sought with a large enough effect in the repeat runs; an effect the other way counts as inactive or inconclusive); details: ARE-luc HepG2, Nrf2 luciferase reporter, 16 h; series mostly up to 92.4 µM
Summary of the method: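 Nrf2-dependent transcription read as ONE-Glo luciferase signal from ARE-luc HepG2 reporter cells after 16 hr compound treatment at 37 C, 5% CO2, in assay medium with 1% dialyzed FBS.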

[12] = molecular target: Cytochrome P450 3A4 (Homo sapiens) (UniProt P08684); assay: qHTS Assay for Inhibitors and Substrates of Cytochrome P450 3A4 (AID 884); details: recombinant CYP3A4, Luciferin-PPXE luminescence; series mostly up to 57.1 µM; further: nearly all actives have a fitted effect of over 50% in size; further: potency means the concentration at half of the fitted maximal effect
Chain of Cytochrome P450 3A4 (Homo sapiens) (P08684 whole entry, looked up): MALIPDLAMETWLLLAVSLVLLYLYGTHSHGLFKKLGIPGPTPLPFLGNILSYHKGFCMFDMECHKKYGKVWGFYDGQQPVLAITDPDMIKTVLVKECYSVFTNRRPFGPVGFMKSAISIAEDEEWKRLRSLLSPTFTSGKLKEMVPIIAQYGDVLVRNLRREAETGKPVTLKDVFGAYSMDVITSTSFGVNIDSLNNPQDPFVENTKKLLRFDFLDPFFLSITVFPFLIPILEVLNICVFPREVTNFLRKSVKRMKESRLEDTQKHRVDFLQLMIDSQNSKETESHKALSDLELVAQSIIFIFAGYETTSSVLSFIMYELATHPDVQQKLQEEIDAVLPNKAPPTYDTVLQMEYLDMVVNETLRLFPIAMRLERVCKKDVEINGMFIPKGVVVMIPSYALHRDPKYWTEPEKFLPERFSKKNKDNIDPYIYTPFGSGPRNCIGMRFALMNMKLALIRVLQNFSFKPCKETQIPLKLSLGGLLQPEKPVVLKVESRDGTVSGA
Summary of the method: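 20 nM human CYP3A4 with 25 uM Luciferin-PPXE (at KM) in 200 mM KPO4, preincubated 10 min with compound; NADPH regeneration started a 60 min RT reaction. Luciferin detected by luminescence, normalized to 57 uM ketoconazole as full inhibition.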

[13] = qHTS assay for small molecule agonists of retinoid X receptor alpha signaling (AID 588544); details: HEK293T RXRa-UAS-bla, beta-lactamase reporter, 18 h; 530 nm emission
[14] = molecular target: Voltage-gated inwardly rectifying potassium channel KCNH2 (Homo sapiens) (UniProt Q12809); assay: qHTS Assay for Small Molecule Inhibitors of the Human hERG Channel Activity (AID 588834); details: U2OS BacMam hERG, FluxOR thallium flux fluorescence; series mostly up to 92.2 µM;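 further: lower thallium flux fluorescence means stronger hERG block; nearly all actives have a fitted effect of over 50% in size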; further: potency means the concentration at half of the fitted maximal effect
Chain of Voltage-gated inwardly rectifying potassium channel KCNH2 (Homo sapiens) (Q12809 whole entry, looked up): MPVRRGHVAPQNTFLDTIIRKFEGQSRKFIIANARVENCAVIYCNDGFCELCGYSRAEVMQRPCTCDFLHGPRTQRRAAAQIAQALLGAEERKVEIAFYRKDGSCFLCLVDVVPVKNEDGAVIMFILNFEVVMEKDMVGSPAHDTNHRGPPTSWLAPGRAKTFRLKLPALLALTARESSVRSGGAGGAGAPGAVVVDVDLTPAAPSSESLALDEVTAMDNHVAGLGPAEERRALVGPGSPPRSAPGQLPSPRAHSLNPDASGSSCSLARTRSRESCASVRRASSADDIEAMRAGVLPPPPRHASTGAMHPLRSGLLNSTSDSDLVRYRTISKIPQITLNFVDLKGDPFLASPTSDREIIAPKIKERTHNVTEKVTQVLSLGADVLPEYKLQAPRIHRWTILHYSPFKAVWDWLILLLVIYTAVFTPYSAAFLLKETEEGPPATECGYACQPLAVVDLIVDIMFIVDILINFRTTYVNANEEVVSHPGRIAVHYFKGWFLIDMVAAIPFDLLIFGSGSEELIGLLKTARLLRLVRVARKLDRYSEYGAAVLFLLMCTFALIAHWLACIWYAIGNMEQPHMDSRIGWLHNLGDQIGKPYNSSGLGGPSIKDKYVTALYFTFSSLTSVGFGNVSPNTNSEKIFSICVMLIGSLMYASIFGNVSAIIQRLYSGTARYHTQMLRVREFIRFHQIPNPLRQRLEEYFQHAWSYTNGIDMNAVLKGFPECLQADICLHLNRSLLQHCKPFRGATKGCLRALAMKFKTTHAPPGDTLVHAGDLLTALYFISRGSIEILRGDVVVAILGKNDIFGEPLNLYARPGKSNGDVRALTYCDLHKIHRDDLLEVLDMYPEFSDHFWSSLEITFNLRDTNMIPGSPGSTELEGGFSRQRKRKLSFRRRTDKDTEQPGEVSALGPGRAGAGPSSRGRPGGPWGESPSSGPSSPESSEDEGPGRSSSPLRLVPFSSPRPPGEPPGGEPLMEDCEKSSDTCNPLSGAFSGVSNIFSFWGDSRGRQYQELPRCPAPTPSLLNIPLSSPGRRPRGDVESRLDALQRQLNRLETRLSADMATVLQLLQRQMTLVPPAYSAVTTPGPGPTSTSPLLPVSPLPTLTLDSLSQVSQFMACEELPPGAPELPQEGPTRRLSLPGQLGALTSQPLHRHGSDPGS
Summary of the method: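 Concentration-response qHTS measuring drop in thallium-sensitive dye signal. U2OS cells carrying BacMam hERG; compound exposure ~10 min, then stimulation buffer and 2 min read at 1 sec intervals.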

[15] = molecular target: Tumor necrosis factor (Homo sapiens) (UniProt P01375); assay: qHTS assay to identify small molecules that stimulate Tumor Necrosis Factor-alpha (TNF-alpha) secretion (AID 651757; active means well fitted curve in the direction sought with a large enough effect in the signal ratio; the % refers to the signal ratio; further: potency means the concentration at half of the fitted maximal effect); details: Human cells, HTRF 665/615 ratio; series mostly up to 92.2 µM
Chain of Tumor necrosis factor (Homo sapiens) (P01375 whole entry, looked up): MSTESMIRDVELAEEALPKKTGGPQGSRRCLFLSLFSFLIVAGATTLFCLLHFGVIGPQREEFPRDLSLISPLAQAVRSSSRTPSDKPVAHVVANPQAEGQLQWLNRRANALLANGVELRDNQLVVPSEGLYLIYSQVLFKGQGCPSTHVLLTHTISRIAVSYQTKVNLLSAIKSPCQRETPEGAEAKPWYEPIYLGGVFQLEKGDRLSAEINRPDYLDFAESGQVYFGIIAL
Summary of the method: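 THP-1 cells (3000/well) exposed to compounds 17 hrs at 37 C. Secreted TNF-alpha detected by HTRF with cryptate- and XL665-labeled anti-TNF-alpha antibodies after 3 hr at room temperature.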

[16] = qHTS assay for cell viability of the p53RE-bla HCT-116 cell line (AID 743292); details: p53RE-bla HCT-116 viability, ATP luminescence, 16 h; series mostly up to 95 µM; further: nearly all actives have a fitted effect of over 55% in size
Summary of the method: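 ATP-based luminescent viability (CellTiter-Glo, 30 min RT) after 16 h compound treatment at 37 C of p53RE-bla HCT-116 cells, seeded at 4,000 cells/well and rested 5 h before dosing.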

[17] = qHTS assay for small molecule activators of the human pregnane X receptor (PXR) signaling pathway (AID 720659; call rule not given here); details: DPX-2 HepG2 CYP3A4-luciferase, 24 h; series mostly up to 92.3 µM
[18] = molecular target: Mitogen-activated protein kinase 10 (Mus musculus) (UniProt Q61831); assay: JNK3 AlphaScreen Assay (AID 530; active means well fitted curve in either direction with a large enough effect, not every such curve was filed as active;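 further: kinase came from lysate of stimulated human HepG2 cells; signal reports phosphorylation of biotinylated GST-cJun 1-79 at Ser73 with 10 µM ATP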); details: JNK3 lysate, c-Jun phosphorylation; series mostly up to 11.4 µM
Summary of the method: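 Inhibitors reduce antibody binding to phosphorylated biotin-cJun, lowering AlphaScreen luminescence. Lysates from HepG2 cells pre-activated by IL-1beta plus TNF-alpha supplied JNK3; compounds were titrated.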

[19] = molecular target: Nuclear receptor ROR-gamma (Homo sapiens) (UniProt P51449); assay: qHTS assay for small molecule antagonists of the retinoid-related orphan receptor gamma (ROR-gamma) signaling pathway (AID 651802); details: ROR-gamma antagonist cell reporter assay; series mostly up to 92.2 µM;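 further: luciferase reporter luminescence driven by ROR response element; nearly all actives have a fitted effect of over 60% in size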
Chain of Nuclear receptor ROR-gamma (Homo sapiens) (P51449 whole entry, looked up): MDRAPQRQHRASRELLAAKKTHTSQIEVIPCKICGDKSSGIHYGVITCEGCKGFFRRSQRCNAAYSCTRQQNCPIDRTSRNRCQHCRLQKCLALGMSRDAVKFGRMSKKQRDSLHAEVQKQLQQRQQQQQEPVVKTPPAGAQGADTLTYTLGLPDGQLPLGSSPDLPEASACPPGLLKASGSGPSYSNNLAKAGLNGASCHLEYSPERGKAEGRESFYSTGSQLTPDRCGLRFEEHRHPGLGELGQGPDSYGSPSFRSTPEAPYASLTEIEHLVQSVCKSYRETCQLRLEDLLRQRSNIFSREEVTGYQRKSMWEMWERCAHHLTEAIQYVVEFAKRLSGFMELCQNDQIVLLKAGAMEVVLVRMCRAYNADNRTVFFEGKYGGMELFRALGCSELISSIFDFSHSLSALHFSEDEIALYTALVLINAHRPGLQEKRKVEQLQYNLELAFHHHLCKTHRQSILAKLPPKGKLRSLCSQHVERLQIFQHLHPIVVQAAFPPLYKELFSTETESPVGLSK
Summary of the method: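 CHO cells with TET-inducible ROR-gamma and RORE-luciferase reporter, dosed then doxycycline-induced. After 16 h at 37C, One-Glo luminescence read; decreased signal indicates antagonism.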

[20] = qHTS assay for small molecule agonists of the antioxidant response element (ARE) signaling pathway (AID 651741; active means well fitted activation curve with a large enough effect in the signal ratio; the % refers to the signal ratio; further: potency means the concentration at half of the fitted maximal effect); details: HepG2 ARE-bla reporter, beta-lactamase FRET ratio, 16 h; series mostly up to 96 µM
Summary of the method: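 Compounds in DMSO are pinned onto HepG2 ARE-bla cells (2,000/well) that were preincubated 5 h; plates stay 16 h at 37 C, then beta-lactamase activity is detected with LiveBLAzer B/G substrate by fluorescence.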

| Compound | Potency [1] | activity change, negative = cytotoxicity [2] | Potency [3] | Potency [4] | Potency [5] | activation [6] | Potency [7] | Potency [8] | Potency [9] | activation [10] | Potency [11] | Potency [12] | max response [13] | Potency [14] | Potency [15] | Potency [16] | outcome [17] | Potency [18] | Potency [19] | Potency [20] |
| --- | --- | --- | --- | --- | --- | --- | --- | --- | --- | --- | --- | --- | --- | --- | --- | --- | --- | --- | --- | --- |
| CN(C)c1ccc(Cc2ccc(N(C)C)cc2)cc1 | > 92 µM (inactive) | -18.8% (inactive) | inactive | inactive | inactive | 7.64% (inactive) and -3.57% (inactive) | inactive | inactive | inactive | -0.0867% (inactive) and 0.169% (inactive) | inactive |  |  |  |  |  |  |  |  |  |
| Cc1ccc(C(=O)O)cc1[N+](=O)[O-] | > 92 µM (inactive) | -13.4% (inactive) | inactive | inactive | inactive |  | inactive | inactive |  | -1.02% (inactive) | inactive | inactive | 0.231% | inactive | inactive | inactive | inactive |  |  |  |
| Cc1ccc(N)cc1[N+](=O)[O-] | > 92 µM (inactive) |  |  | inactive | inactive | 0.881% (inactive) | inactive | inactive | inactive | 0.0603% (inactive) | inactive |  | 4.03% | inactive | inactive | inactive | inactive | inactive | inactive |  |
| C1CCCNCC1 | > 92 µM (inactive) | -12.5% (inactive) |  | inactive | inactive | 8.29% (inactive) |  |  | inactive |  | inactive | inactive | -9.69% | inactive | inactive |  | inactive |  | inactive | inactive |
| c1ccc(CSCc2ccccc2)cc1 | > 92 µM (inactive) | -18.8% (inactive) | inactive | inactive | inactive | -4.65% (inactive) | inactive | inactive | inactive | -0.1% (inactive) | inactive |  | -16.6% |  | inactive |  | inactive |  | inactive | inactive |
| O=C(OCc1ccccc1)c1ccccc1O | > 92 µM (inactive) | -9.56% (inactive) |  | inactive | inactive | -2.46% (inactive) and -9.77% (inactive) | inactive | inactive | inactive | -0.301% (inactive) and -2.68% (inactive) | inactive | inactive | -8.01% and -0.712% | 39.8 µM (active) | inactive | inactive | inactive |  | inactive |  |
| O=[N+]([O-])c1ccccc1Nc1ccccc1 | > 92 µM (inactive) | -20.1% (inactive) | inactive | inactive | inactive |  | inactive | inactive |  |  | inactive | inactive | -18.5% | 35.5 µM (active) | inactive | inactive | inactive |  |  |  |
| Cc1cc(=O)oc2cc(O)cc(O)c12 | > 92 µM (inactive) |  | inactive | inactive | inactive | 9.06% (inactive) | inactive |  | inactive |  | inactive | 6.31 µM (active) |  | inactive | 7.5 µM (active) | inactive | inactive |  | inactive | 13.3 µM (active) |
